This note sets out measurements from PubChem BioAssay AID1259251 (The Scripps Research Institute Molecular Screening Center, 2017).

The inhibition is the relative decrease from the control value, in per cent.

Each structure is given as a SMILES string. About 580 (1.9%) of roughly 30,000 compounds were called active. Rule as the data show it: active = inhibition above about 43%; inactive = the rest. Many of the other results were omitted from the sample, so actives are more common in it than they were.

The assay deals with Serine/threonine-protein kinase ULK1 (Homo sapiens) (UniProt O75385). Briefly: ULK1 kinase inhibitors, primary screen, biochemical, AlphaScreen (AID 1259251).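 Also: 0% = median of compound wells and 100% = no enzyme.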 To be noted: AlphaScreen Atg13 phosphorylation by ULK1, luminescence; at 5.96 µM; active compounds read high.
Sequence of Serine/threonine-protein kinase ULK1 (Homo sapiens) (O75385 whole entry, looked up): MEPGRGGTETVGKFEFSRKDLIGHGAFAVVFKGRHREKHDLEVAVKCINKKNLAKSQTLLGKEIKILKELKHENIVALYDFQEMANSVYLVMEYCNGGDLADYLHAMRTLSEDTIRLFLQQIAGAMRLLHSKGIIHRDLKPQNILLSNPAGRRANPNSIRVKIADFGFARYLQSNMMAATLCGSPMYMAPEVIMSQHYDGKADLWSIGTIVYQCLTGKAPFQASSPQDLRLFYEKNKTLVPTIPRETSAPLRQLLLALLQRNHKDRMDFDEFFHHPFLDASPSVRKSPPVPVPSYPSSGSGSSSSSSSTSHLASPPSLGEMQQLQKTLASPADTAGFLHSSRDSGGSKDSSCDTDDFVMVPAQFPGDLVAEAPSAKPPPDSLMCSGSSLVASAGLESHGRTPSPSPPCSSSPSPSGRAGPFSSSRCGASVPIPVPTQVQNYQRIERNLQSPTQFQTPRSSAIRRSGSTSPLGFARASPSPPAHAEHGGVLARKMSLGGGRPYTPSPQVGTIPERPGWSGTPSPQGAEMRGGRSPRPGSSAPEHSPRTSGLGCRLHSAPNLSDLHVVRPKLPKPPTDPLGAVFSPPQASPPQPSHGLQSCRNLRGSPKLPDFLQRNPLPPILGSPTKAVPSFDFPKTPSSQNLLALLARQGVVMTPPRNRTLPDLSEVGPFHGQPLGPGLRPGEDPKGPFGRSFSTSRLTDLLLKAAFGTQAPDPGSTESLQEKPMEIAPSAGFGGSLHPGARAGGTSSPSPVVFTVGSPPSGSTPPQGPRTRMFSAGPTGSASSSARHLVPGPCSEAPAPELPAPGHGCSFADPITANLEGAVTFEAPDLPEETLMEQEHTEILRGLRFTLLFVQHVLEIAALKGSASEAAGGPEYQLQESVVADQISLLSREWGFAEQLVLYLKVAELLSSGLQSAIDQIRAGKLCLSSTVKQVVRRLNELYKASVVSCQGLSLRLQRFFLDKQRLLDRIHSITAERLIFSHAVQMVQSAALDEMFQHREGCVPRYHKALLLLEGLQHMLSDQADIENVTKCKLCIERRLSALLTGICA
Take `CCN(C(=O)c1ccc(Br)cc1)c1ccccc1`: the inhibition is 2.64% (inactive).

Consider `CNC(=O)c1ccccc1Nc1cc(NC(=O)Cc2ccc([N+](=O)[O-])cc2)ncc1C(F)(F)F`, for which the inhibition is 40.8% (inactive).

Turning to `O=C(NCCc1ccc(O)cc1)c1csc(Nc2ccc(N3CCOCC3)cc2)n1`, the inhibition was 13.3% (inactive). With `Cc1cc(NCc2ccccc2)nc(N2CCN(Cc3ccc4c(c3)OCO4)CC2)n1`, the inhibition is -4.09% (inactive). For the compound `COCCn1nnnc1C(c1cc2ccc(C)cc2[nH]c1=O)N1CCc2ccccc21` (stereo unspecified), the inhibition is -5.34% (inactive).

On to `COc1cc2nc(Nc3ccccc3)nc(NCc3cccc(C(F)(F)F)c3)c2cc1OC`, for which the inhibition was -26.9% (inactive). For `CC1(C(=O)Nc2ccc(-c3cn[nH]c3)cc2)COc2ccccc2C1` (stereo unspecified), the inhibition was -8.37% (inactive). For the compound `CCN(CC)CCNC(=O)c1ccc(Nc2cc(Nc3ccccc3C(=O)NC)c(C(F)(F)F)cn2)nc1`, the inhibition was 92.4% (active).

Regarding `FC(F)(F)c1cccc(CNc2nc(Nc3ccc(N4CCOCC4)cc3)nc3c2ncn3-c2ccsc2)c1`, the inhibition is -6.13% (inactive). With `Cc1ccc(-c2ncn(-c3ccc(Nc4nccc(-c5cc(C#N)cc(N6CCCC(O)C6)c5)n4)cc3)n2)cn1` (stereo unspecified) the figure was 0.75% (inactive). To `c1ccc(Nc2nccc(Nc3ccc(N4CCOCC4)cc3)n2)cc1` belongs 4.53% (inactive); to `CCCNc1nc(-c2cccc(C(C)=O)c2)nc2c1ncn2-c1ccccc1`, -6.8% (inactive). To `Oc1ccc(CCNc2nc(Nc3ccncn3)nc3c2ncn3C2CCCCC2)cc1` belongs 14.6% (inactive); to `c1ccc(-c2ncn[nH]2)c(Nc2ccnc(Nc3ccc(N4CCOCC4)cc3)c2)c1`, 24.2% (inactive); to `CC(C)n1cnc2c(Nc3ccc(N4CCOCC4)cc3)nc(Nc3ccncc3)nc21`, 55.3% (active).

With `O=C(NC1CCN(Cc2ccccc2)CC1)c1cccc(-c2cccs2)n1`, the inhibition was -5.23% (inactive).

For the compound `O=C(Nc1ccc(N2CCOCC2)cc1)c1ccc2nc(Nc3ccncc3)sc2c1`, the inhibition is 52.9% (active). Turning to `CC(=O)Nc1ccc2cnn(-c3cccc(C(=O)NCCN4CCOCC4)c3)c2c1`, the inhibition was -2.64% (inactive).

Take `COc1cc(N2CCOCC2)ccc1Nc1cc(Nc2ccccc2-n2cccn2)c(C(F)(F)F)cn1`: the inhibition is 77% (active). For the compound `O=C(NCc1nc2ccccc2[nH]1)c1cccc(Nc2ncccn2)n1`, the inhibition is 10.3% (inactive). For the compound `O=C(NC1CCN(Cc2ccccc2)CC1)c1cc(Cl)nc2ccccc12`, the inhibition is 2.89% (inactive). To `COc1cccc(C(=O)Nc2nc3ccc(-c4ccncc4)cc3s2)c1` belongs 14.9% (inactive); to `CN1CCc2nc(NC(=O)c3ccc(Cl)cc3Cl)sc2C1`, -7.21% (inactive). Take `O=C1CCCN1CCCNc1nc(Nc2ccc3ncccc3c2)nc2nc[nH]c12`: the inhibition is 67.6% (active). Turning to `O=C(NCCCN1CCCC1=O)C1CCN(c2ccc(Nc3ccc4ncccc4c3)nn2)CC1`, the inhibition was 7.45% (inactive). In the case of `Cc1nc(C)n(-c2ccc(Nc3cc(-n4ccnn4)ccn3)cc2)n1`, the inhibition was -1.71% (inactive).

Consider `CCN(CC)C(=O)C1CCCN(c2cccc(C(=O)NCc3nc4ccccc4[nH]3)c2)C1` (stereo unspecified), for which the inhibition was 7.49% (inactive). `COc1ccc(-c2nc(NCCN3CCOCC3)c3ncn(-c4ccccc4)c3n2)cn1`: the inhibition is -16.5% (inactive). Take `CC(C)c1nc2ccc(-c3cn[nH]c3)cc2c(=O)[nH]1`: the inhibition is 69% (active). With `FC(F)(F)c1ccc(Cn2cnc3c(Nc4ccccc4)nc(N4CCN(c5ccccn5)CC4)nc32)cc1` the figure was -7.96% (inactive); with `Cn1nnnc1-c1ccc(Nc2nccc(-c3ccc(N4CCC(O)CC4)c(C#N)c3)n2)cc1`, 64.2% (active).

Turning to `COc1cc(Nc2cc(-c3nocc3-c3cnn(C)c3)ccn2)ccc1N1CCOCC1`, the inhibition was -3.85% (inactive). Consider `O=C(c1ccc(Nc2nccc(-c3ccc4c(=O)[nH]c(C5CC5)nc4c3)n2)cc1)N1CCCC1`, for which the inhibition was 62.9% (active). For `Fc1cnc(Nc2ccc(Cn3ccnc3)cc2)nc1-c1cccc(N2CCOCC2)c1`, the inhibition is 45.9% (active). To `COc1ccc(C2=NC(C)(C)NC(c3ccccc3O)C2)cc1` (stereo unspecified) belongs 22.6% (inactive); to `COC1CCN(c2ncn(-c3ccc(Nc4nccc(-c5cncc(N6CCOCC6)c5)n4)cc3)n2)CC1`, -6.75% (inactive); to `CC(C)n1c(-c2ccc(C(N)=O)cc2)nc2c(NCCN3CCOCC3)ncnc21`, -4.64% (inactive). To `CC(=O)c1cccc(-c2nc3c(NCCCN4CCCC4=O)ncnc3n2C(C)C)c1` belongs 5.85% (inactive). For `O=C(NCc1cccc(NC(=O)C2CC2)c1)Nc1ccc(-c2cn[nH]c2)cc1`, the inhibition is 6.93% (inactive). Consider `c1ccc(CN2CCC(Nc3nc(NCCOc4ccccc4)c4[nH]cnc4n3)CC2)cc1`, for which the inhibition was -28% (inactive). Regarding `COc1cccc(CN(CC2CC2)C(=O)Nc2ccc(-c3cn[nH]c3)cc2OC)c1`, the inhibition is -27.8% (inactive). Take `Cn1c(Nc2nc(NC3CC3)c3ncn(C4CCCCC4)c3n2)nc2ccccc21`: the inhibition is 36.9% (inactive). As for `Cc1cnc(CNc2cc(-c3ccccc3F)nc(C)n2)nc1`, the inhibition is 3.69% (inactive). Consider `COC(=O)c1ccc(C2Nc3c(C(=O)OC)cccc3C3C=CCC32)cc1` (stereo unspecified), for which the inhibition was 7.56% (inactive). Consider `O=C(NC1CC1)c1ccc(-c2nccc(NCc3nc4ccccc4[nH]3)n2)cc1`, for which the inhibition was -2.79% (inactive).

As to `COc1cc(Nc2cc(N3CCN(Cc4ccc5c(c4)OCO5)CC3)ncn2)cc(OC)c1OC`, the inhibition was -5.38% (inactive). With `CC(C)N(CCNC(=O)c1ccnc(Nc2ccc(C(F)(F)F)cc2)c1)C(C)C` the figure was -25.3% (inactive).

For the compound `COC(=O)c1ccc(Cn2c(-c3nnc(CC(C)C)o3)cc3ccccc32)o1`, the inhibition is -10% (inactive). Consider `COc1ccc(C(N)c2nc3ccc(-c4cn[nH]c4)cc3c(=O)[nH]2)cc1` (stereo unspecified), for which the inhibition is 16% (inactive).

With `CN(C)c1cc(F)cc(-c2ccnc(Nc3ccc(-n4cnc(N5CCOCC5)n4)cc3)n2)c1`, the inhibition was -12.3% (inactive). With `COc1nc(Nc2ccccc2)nc(-c2ccc(C(=O)NC3CC3)cc2)n1` the figure was 22.8% (inactive). Take `CCOC(=O)c1cc[n+](CC(=O)c2ccc(NC(=O)c3ccccc3)cc2)cc1`: the inhibition was 3.76% (inactive). To `O=C(NC1CC1)c1cccc(Nc2cccnc2)n1` belongs -1.02% (inactive). On to `CC(C)N(CCNC(=O)C1CCN(c2ccc(Nc3ccccc3)nn2)CC1)C(C)C`, for which the inhibition was 0.63% (inactive). With `CC(C)n1cnc2c(NCCO)nc(Nc3ccc(C(F)(F)F)cc3)nc21` the figure was -7.45% (inactive); with `O=C(Nc1ccc(N2CCOCC2)cc1)c1csc(Nc2ccc(-n3ccnc3)cc2)n1`, 47.9% (active).
